Bioassay records from PubChem.
Rows were chosen to be rich in hits. Some 7.8% of all compounds tested hit in one or more screens of this group.
VACV mCherry inh: vaccinia inhibition (mCherry reporter) | AID 720579 | Potency, µM (highest dose often 36.5 µM), for the others: at the highest dose activity change, negative = inhibition, hits mostly inhibitors | Vaccinia virus mCherry reporter infection, fluorescence | actives 0.63% (n = 310,000); calls by dose curve; tested in A549 cells; also: potency is read from the fitted curve at half-maximal effect; nearly all actives have a fitted effect of over 35% in size
Lassa entry inh: inhibitors of Lassa virus binding or cell entry; Potency, µM (series often up to 37.9 µM), for the others: at the top dose activity change, negative = inhibition, hits mostly inhibitors; actives 1.2% (n = 300,000); AID 540256; Lassa virus pseudotype entry inhibition, cell reporter; calls by dose curve; tested in HEK293 cells; also: potency is read from the fitted curve at half-maximal effect; nearly all actives have a fitted effect of over 50% in size
HCV inhibitor: inhibitors of hepatitis C virus infection. Potency, µM (doses to about 41.8 µM), inactives show at the highest dose activity change, negative = inhibition, hits mostly inhibitors. Huh7.5.1 HCVcc-Cre infection, luciferase reporter, 44 h. actives 3.4% (n = 340,000). AID 651820; active = well fitted inhibition curve with a large enough effect; inconclusive = small, poorly fitted or top-dose-only effect, or another doubt; inactive = no such curve, though single readings can be large or run the other way; also: potency is read from the fitted curve at half-maximal effect
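Reporter virus HCVcc-Cre (~0.5 moi) infects cells exposed to compound; seeding density 1,000 cells/well with 4 h settling beforehand. Luminescence, 15 sec read, taken 44 h post-infection following a 15 min RT substrate incubation.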
HCMV antiviral: human cytomegalovirus inhibition. HFF cells, HCMV-luciferase reporter, 72 h; hits give low values. activity change, negative = inhibition, % at 57.5 µM. AID 1259415. actives 4.5% (n = 410,000); in the data active = activity change below about -60%; inconclusive = no clear call, values can overlap the other calls; inactive = above about -39%
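Human foreskin fibroblasts infected with luciferase-reporter HCMV at MOI 1 PFU/cell, compounds at two doses. Luciferase measured 72 h post infection; normalized to buffer-only basal and Salinomycin (10uM) controls.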
VACV Venus inh: vaccinia inhibition (Venus reporter). AID 720580. actives 0.46% (n = 330,000). Vaccinia virus Venus reporter expression, fluorescence. Potency, µM (top dose mostly 36.5 µM), inactives show top-dose activity change, negative = inhibition, actives largely listed as inhibitors; calls by dose curve; tested in A549 cells; also: potency is read from the fitted curve at half-maximal effect; nearly all actives have a fitted effect of over 30% in size
MARV entry inh: inhibitors of Marburg virus binding or cell entry; Marburg virus pseudotyped entry inhibition, cell reporter; Potency, µM (doses to about 37.8 µM), for the others: at the top dose activity change, negative = inhibition, hits mostly inhibitors; actives 1.8% (n = 300,000); calls by dose curve; tested in HEK293 cells; also: potency is read from the fitted curve at half-maximal effect
Numbers without * were called inactive; i = inactive; u = inconclusive; x = no result given; + = active, no number; ! = repeats disagree; [ ] = remark or other dose. % is scaled to controls: 0 for no effect and ±100 for the full control effect.

SMILES	VACV mCherry inh	Lassa entry inh	HCV inhibitor	HCMV antiviral	VACV Venus inh	MARV entry inh
O=S(=O)(c1ccccc1)c1nc(-c2ccco2)oc1Nc1ccccc1	-18.3%	u	-21.9%	-62.1*	-7.7%	0.0%
COc1ccc(-c2noc(CCCC(=O)NC3CCCCC3)n2)cc1	-17.9%	-30.0%[46.1 µM]	u	-72.3*	7.0%	u
Cc1ccc(-c2c[n+]3c(n2-c2ccccc2)CCC3)cc1	-16.3%	u	u	-95.8*	-24.8%	u
N#C/C(=C/c1ccc(Sc2nc3ccccc3[nH]2)o1)c1ccccc1F	x	-17.1%	11.2µM*	-102.3*	x	-5.7%
CN(C)CCNc1oc(COc2ccc(-c3ccccc3)cc2)nc1C#N	-18.4%	u	10µM*	-20.9	-25.4%	u
Nc1cc(=O)[nH]c(SCc2ccc(Cl)cc2Cl)n1	x	x	3.16µM*	-60.3*	x	x
Cc1oc2c(Cl)c(Cl)c(O)c(CN(C)C)c2c1C(=O)c1ccc(Cl)cc1	x	x	u	-68.5*	x	x
O=C(O)C1CSC(c2ccccc2Cl)N1C(=O)c1ccc(Cl)cc1 (centres undefined)	-11.5%	-1.9%	10.2%	-61.0*	-8.1%	u
Cc1cc(/C=C2\SC(=O)N(C)C2=O)c(C)n1-c1ccc(O)cc1	x	x	u	-69.0*	x	x
Cn1c(SCc2cccc([N+](=O)[O-])c2)nc2ccccc2c1=O	u	-18.5%	-25.1%	u	u	u
O=C(Nc1ccc(N2CCN(C(=O)c3ccco3)CC2)cc1)c1ccc([N+](=O)[O-])cc1Cl	x	x	u	-2.9	x	x
COCCOc1ccc(C(F)(F)F)cc1NC(=O)COC(=O)c1cc([N+](=O)[O-])ccc1N1CCOCC1	-14.5%	u	u	u	-26.0%	12.6µM*
CCOc1ccc(-n2c(-c3ccccc3)c[n+]3c2CCCCC3)cc1	x	x	u	-100.2*	x	x
COc1cccc(Cc2nc3cccnc3n2C2CCN(C(=O)c3n[nH]c4c3CCCC4)CC2)c1	-13.1%	x	x	x	1.5%	x
Oc1cccc(C(Nc2ccccn2)c2ccc3cccnc3c2O)c1Cl (centres undefined)	u	u	x	-82.3*	u	u
COc1ccc(NC(=O)c2ccc3c(=O)n(-c4ccc(OC)cc4OC)c(=S)[nH]c3c2)c(OC)c1	-8.3%	-8.7%	-12.1%	-23.9	-25.7%	-24.5%
CC(C)(C)C1CCC2(CC1)CC(=O)c1ccccc1O2 (centres undefined)	i	x	9.2%	-60.5*	-11.6%	x
CN(C)S(=O)(=O)c1ccc(NC(=O)/C=C/c2ccccc2Cl)cc1	u	-20.4%	8.91µM*	u	-29.2%	u
Oc1ccccc1-c1nc(NC2CCCC2)c2ccccc2n1	x	x	u	28.0	x	x
CCN1CCN(S(=O)(=O)c2ccc(Cl)c(C(=O)N(CCc3ccccc3)Cc3ccccc3)c2)CC1	x	x	12.6µM*	-21.4	x	x
Cc1ccc2oc(C(=O)Nc3nnc(C)s3)c(C)c2c1	-16.0%	u	26.6%	135.4	-4.3%	0.5%
C(=Nc1cccnc1)c1ccnc2ccccc12	-18.0%	x	x	x	-10.3%	x
Cc1cc(Nc2cccc(F)c2)nc(NCc2ccccc2)n1	12.6µM*	u	u	9.7	u	u
CC(=O)c1cccc(OCC(=O)N(CCC2=CCCCC2)c2c(N)n(Cc3ccccc3)c(=O)[nH]c2=O)c1	14.8%	-23.1%	u	-0.6	-7.0%	u
COc1cccc(/C=C2/Sc3ccc(C(=O)NCCN4CCCCCC4)cc3NC2=O)c1	x	x	5.62µM*	-69.9*	x	x
SMILES	VACV mCherry inh	Lassa entry inh	HCV inhibitor	HCMV antiviral	VACV Venus inh	MARV entry inh
COc1ccc(CN2C[C@H](Sc3nc4ccccc4[nH]3)C[C@H]2C(=O)N(C)C)c2ccccc12	-16.9%	x	x	x	-1.4%	x
Cc1ccc(C2Nc3ccccc3-n3c(-c4ccccc4)c4c(=O)n(C)c(=O)n(C)c4c32)o1 (centres undefined)	-21.3%	-0.3%[46.1 µM]	x	-16.0	-8.6%	-7.9%[46.1 µM]
Cc1nc(N)c(C#N)c(-c2cccnc2)c1C	-19.8%	8.8%	12.9%	-70.4*	-17.6%	17.4%
COc1ccc(-n2nc([N+](=O)[O-])c(=NC3CCN(Cc4ccccc4)CC3)n2O)cc1	u	-0.6%[46.1 µM]	u	-62.6*	u	u
CCc1cccc(C)c1NC(=O)Cn1nnc(-c2nc(-c3ccccc3F)no2)c1N	-11.4%[7.34 µM]	5.5%[46.1 µM]	x	-7.3	-15.9%[7.34 µM]	x
COc1cc(/C=C2/NC(=O)N(Cc3ccccc3F)C2=O)cc(OC)c1O	5.01µM*	u	-17.0%	-32.5	-1.2%	1.0%[46.1 µM]
CN1C(=O)C(C)(C)c2cc(S(=O)(=O)N3CCC(C(=O)Nc4ccc(Cl)cc4)CC3)ccc21	-10.3%	x	2.8%	u	-14.4%	x
CN(C)c1cc[n+](CC(=O)c2ccc(-c3ccccc3)cc2)cc1	x	u	u	-95.1*	x	u
CC(=O)N1CCN(CC(=O)Nc2cc([N+](=O)[O-])ccc2Cl)CC1	-1.9%	x	18.8%	0.5	-5.6%	5.2%[46.1 µM]
O=C(COC(=O)c1ccc([N+](=O)[O-])o1)NCc1ccc2c(c1)OCO2	x	x	2.0%	-83.1*	x	x
C[C@H]1CN=C(N(C)C)N1CCc1cccc(F)c1	i	x	u	-10.6	-6.5%	x
O=C1NC(=S)N/C1=C/c1cccc([N+](=O)[O-])c1	-2.1%	10.9%	4.2%	-21.8	-3.3%	0.8%[46.1 µM]
CCOC(=O)C1(CCOc2ccccc2)CCN(Cc2ccc(OC)cc2)CC1	x	x	12.6µM*	-31.6	x	x
Clc1ccccc1C1=Nn2c(nnc2-c2ccncc2)SC1	-27.7%	8.0%	-1.0%	-76.1*	-13.6%	-19.7%
CC1CCCN(S(=O)(=O)c2cc(C(=O)NCCc3ccc(S(N)(=O)=O)cc3)ccc2Cl)C1 (centres undefined)	x	x	7.94µM*	u	x	x
Cc1ccc(C)c(COC(=O)c2cc([N+](=O)[O-])ccc2N2CCOCC2)c1	u	u	12.6µM*	u	-21.0%	u
CN(C)CCCN1c2ccccc2Sc2ccc(C(F)(F)F)cc21	u	20.6µM*	u	u	u	6.31µM*
CC(C)CC(=O)Nc1nnc(S(=O)(=O)N(CC(C)C)c2ccccc2)s1	-25.3%	u	x	68.0	-23.6%	x
Cc1ccc(C[n+]2cccc(-c3ccccc3)c2)c(C)c1	-26.8%	u	u	-95.7*	-13.1%	u
CC(C)(CS(=O)(=O)[O-])NC(=O)CC[N+](C)(C)CCO	-17.4%	3.2%	-0.7%	61.5	-8.4%	2.82µM*
COC(=O)C1Cc2ccccc2CN1C(=O)CCl (centres undefined)	-24.6%	u	u	u	u	7.08µM*
COCOc1ccc(Br)cc1C(=O)C=Cc1ccc2c(c1)OCO2	x	x	x	x	x	5.6%[14.2 µM]
CCN(CC)C(=O)CSC(Nc1ccc(F)cc1)=C(C#N)C#N	i	-12.1%[46.1 µM]	-0.3%	15.5	39.6%	u
Cc1cc(C(=O)CSc2nncs2)c(C)n1Cc1ccco1	-9.5%	4.47µM*	u	22.4	-11.9%	6.31µM*
